In the supplement of paper PMC6992640:
Counter-ions that a name gives are not always drawn. ± gives the standard deviation of the averaged measurements.

How the values were obtained:
Experiment in all cases: cell viability (% of vehicle); higher = less cytotoxic
Details in all cases: 10 µM; 72 h
HCI01 = test system: HCI01 (cells of a triple-negative basal-like breast cancer xenograft)
HCI03 = test system: HCI03 (cells of an ER-positive luminal breast cancer xenograft)
HCI09 = test system: HCI09 (cells of a triple-negative luminal androgen receptor type breast cancer xenograft)
HCI11 = test system: HCI11 (cells of an ER-positive luminal breast cancer xenograft)
HCI13 = test system: HCI13 (cells of an ER-positive luminal breast cancer xenograft)
HCI16 = test system: HCI16 (cells of a triple-negative basal-like breast cancer xenograft)
UCD52 = test system: UCD52 (cells of a triple-negative basal-like breast cancer xenograft)
WHIM2 = test system: WHIM2 (cells of a triple-negative basal-like breast cancer xenograft)
WHIM30 = test system: WHIM30 (cells of a triple-negative basal-like breast cancer xenograft)
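Further: PDX cells carrying CMV promoter-driven luciferase, viability read as total photon flux per second by IVIS imaging following D-luciferin, vehicle control 0.1% DMSO.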

| SMILES | cell viability (HCI01) | cell viability (HCI03) | cell viability (HCI09) | cell viability (HCI11) | cell viability (HCI13) | cell viability (HCI16) | cell viability (UCD52) | cell viability (WHIM2) | cell viability (WHIM30) |
| --- | --- | --- | --- | --- | --- | --- | --- | --- | --- |
| Cl.NC(CO)C(=O)NNCc1ccc(O)c(O)c1O (configuration not stated) [Benserazide HCl] | 95.9 ± 1.5 | 69.1 | 83.6 ± 6.1 | 44.9 | 79.2 ± 11 | 77.2 | 69.6 ± 8.5 | 96.3 ± 3.2 | 103 ± 4.4 |
| C[C@H](C(=O)O)c1ccc(-c2ccccc2)c(F)c1 [(S)-Flurbiprofen] | 109 ± 15 | 138 | 98.3 ± 21 | 78.6 | 98.7 ± 1.3 | 107 | 103 ± 2.4 | 103 ± 13 | 106 ± 5.7 |
| CC(=O)c1c(C)c2cnc(Nc3ccc(N4CCNCC4)cn3)nc2n(C2CCCC2)c1=O.Cl | 134 ± 73 | 141 | 86.1 ± 9.9 | 152 | 110 ± 31 | 114 | 82.86 ± 0.55 | 88.8 ± 7.7 | 132 ± 6.1 |
| O=C([O-])c1cc(=O)c2c(OCC(O)COc3cccc4oc(C(=O)[O-])cc(=O)c34)cccc2o1.[Na+].[Na+] [Cromolyn sodium] | 136 ± 48 | 135 | 97.1 ± 3.8 | 71.8 | 102 ± 13 | 116 | 113 ± 5 | 134 ± 15 | 121 ± 4.5 |
| CC(C)OC(=O)OCOP(=O)(COC(C)Cn1cnc2c(N)ncnc21)OCOC(=O)OC(C)C.O=C(O)C=CC(=O)O (configuration not stated) [Tenofovir Disoproxil Fumarate] | 106 ± 2.7 | 130 | 94.5 ± 7.6 | 97 | 51.9 ± 9.2 | 105 | 106 ± 12 | 118 ± 28 | 136 ± 10 |
| O=C(O)c1cccnc1 [Nicotinic Acid] | 97.2 ± 15 | 119 | 100 ± 20 | 87.3 | 112 ± 18 | 98.5 | 92.8 ± 2.8 | 84.3 ± 10 | 143.6 ± 0.45 |
| COc1ccc2c(c1)c(CC(=O)O)c(C)n2C(=O)c1ccc(Cl)cc1 [Indomethacin] | 106 ± 20 | 88.7 | 96.7 ± 1.1 | 79.2 | 105 ± 4.9 | 92 | 72.4 ± 13 | 92.1 ± 4.3 | 93 ± 5.3 |
| OC(Cn1cncn1)(Cn1cncn1)c1ccc(F)cc1F [Fluconazole hydrate] | 116 ± 7.6 | 109 | 99.4 ± 25 | 89.7 | 138 ± 7.4 | 101 | 93.5 ± 5.6 | 99.1 ± 9.9 | 127 ± 21 |
| CN1C2CCCC1CC(NC(=O)c1nn(C)c3ccccc13)C2 (configuration not stated) [Granisetron] | 112 ± 1.8 | 119 | 108 ± 9.4 | 81.8 | 108 ± 12 | 89.3 | 105 ± 4.6 | 110 ± 28 | 133 ± 31 |
| C=C[C@]1(C)C[C@@H](OC(=O)CSC(C)(C)CNC(=O)[C@H](N)C(C)C)[C@]2(C)[C@H](C)CC[C@]3(CCC(=O)[C@H]32)[C@@H](C)[C@@H]1O [Valnemulin HCl] | 90.1 ± 7.2 | 107 | 66 ± 3.6 | 91.8 | 63.2 ± 0.68 | 120 | 78.3 ± 4.9 | 102 ± 20 | 114 ± 3 |
| CC1OC(OC2C(CO)OC(OC3C(CO)OC(O)C(O)C3O)C(O)C2O)C(O)C(O)C1NC1C=C(CO)C(O)C(O)C1O (configuration not stated) [Acarbose] | 112 ± 9.7 | 109 | 99 ± 8.6 | 88.2 | 117 ± 12 | 78.5 | 93.3 ± 9.7 | 86 ± 17 | 104 ± 29 |
| NC(=O)c1cccnc1 [Nicotinamide] | 95.4 ± 11 | 114 | 95.5 ± 14 | 99.9 | 110 ± 5 | 107 | 99.57 ± 0.88 | 86.9 ± 12 | 94.7 ± 5.4 |
| CC1=C(C(=O)O)N2C(=O)C(NC(=O)C(N)c3ccccc3)C2SC1 (configuration not stated) [Cephalexin] | 135 ± 38 | 122 | 86.6 ± 21 | 101 | 76.3 ± 2.8 | 113 | 114.8 ± 0.94 | 118 ± 12 | 111 ± 5.6 |
| Clc1ccc2c(c1)C(N1CCNCC1)=Nc1ccccc1O2 [Amoxapine] | 96.5 ± 15 | 104 | 87.5 ± 8.7 | 85 | 88 ± 2.5 | 94.9 | 100 ± 40 | 91.7 ± 7.3 | 197 ± 18 |
| CCCS(=O)c1ccc2nc(NC(=O)OC)[nH]c2c1 (configuration not stated) [Albendazole Oxide] | 115 ± 11 | 144 | 110 ± 35 | 105 | 68.2 ± 9.5 | 106 | 103 ± 11 | 112 ± 34 | 141.6 ± 1.2 |
| CC1(C)CCC(C)(C)c2cc(NC(=O)c3ccc(C(=O)O)cc3)ccc21 [Tamibarotene] | 108 ± 22 | 63.1 | 65.6 ± 45 | 95.9 | 73.8 ± 30 | 77.1 | 124 ± 10 | 98.1 ± 28 | 121 ± 9.1 |
| O=C(O)Cc1cc(I)c(Oc2ccc(O)c(I)c2)c(I)c1 [Tiratricol] | 112 ± 48 | 99 | 82.8 ± 6.7 | 87.2 | 42.5 ± 4.2 | 97.2 | 75.6 ± 7.3 | 103 ± 20 | 115 ± 6.8 |
| Cc1ncc([N+](=O)[O-])n1CC(O)CCl (configuration not stated) [Ornidazole] | 94.9 ± 14 | 115 | 96 ± 7.9 | 83.2 | 111 ± 18 | 105 | 85.1 ± 4.3 | 88.1 ± 8.4 | 108 ± 10 |
| O=C1NC(=O)[C@@H](c2c[nH]c3ccccc23)[C@H]1c1cn2c3c(cccc13)CCC2 [Tivantinib (ARQ 197)] | 161 ± 20 | 81 | 51.5 ± 4.9 | 111 | 43.6 ± 9.6 | 125 | 81.8 ± 4.7 | 107 ± 11 | 147 ± 26 |

| SMILES | cell viability (HCI01) | cell viability (HCI03) | cell viability (HCI09) | cell viability (HCI11) | cell viability (HCI13) | cell viability (HCI16) | cell viability (UCD52) | cell viability (WHIM2) | cell viability (WHIM30) |
| --- | --- | --- | --- | --- | --- | --- | --- | --- | --- |
| COc1c(N2CC3CCCNC3C2)c(F)cc2c(=O)c(C(=O)O)cn(C3CC3)c12.Cl (configuration not stated) [Moxifloxacin HCl] | 132 ± 5.7 | 124 | 97.1 ± 3.3 | 120 | 113 ± 14 | 114 | 133 ± 11 | 92.3 ± 8.9 | 134 ± 16 |
| CC(OC1OCCN(Cc2nc(=O)[nH][nH]2)C1c1ccc(F)cc1)c1cc(C(F)(F)F)cc(C(F)(F)F)c1 (configuration not stated) [Aprepitant] | 81 ± 48 | 91.5 | 77.5 ± 16 | 86.9 | 35.8 ± 4.5 | 66.1 | 75.3 ± 3.8 | 100 ± 11 | 83.6 ± 3.1 |
| Cc1ccsc1C(=CCCN1CCC[C@@H](C(=O)O)C1)c1sccc1C [Tiagabine] | 96.4 ± 12 | 81.9 | 105 ± 4.9 | 84.2 | 96.9 ± 1.7 | 115 | 89.1 ± 5.2 | 100 ± 22 | 96 ± 12 |
| Cl.NNc1nncc2ccccc12 [Hydralazine HCl] | 142 ± 22 | 131 | 113 ± 9.5 | 79.8 | 121 ± 7.1 | 180 | 162 ± 3.2 | 148 ± 5.5 | 151 ± 11 |
| Cl.c1ccc2c(CC3=NCCN3)cccc2c1 [Naphazoline HCl] | 121 ± 18 | 105 | 104 ± 20 | 101 | 88.7 ± 14 | 93.3 | 81.6 ± 9.3 | 92.3 ± 26 | 122 ± 21 |
| CCCCOc1cc(C(=O)NCCN(CC)CC)c2ccccc2n1 [Dibucaine] | 94.3 ± 30 | 158 | 95.5 ± 9.9 | 93.9 | 135 ± 2 | 135 | 81.16 ± 0.71 | 95.1 ± 14 | 89.012 ± 0.00099 |
| COCC1=C(C(=O)OC(C)OC(=O)OC(C)C)N2C(=O)[C@@H](NC(=O)/C(=N\OC)c3csc(N)n3)[C@H]2SC1 (some centres not stated) [Cefpodoxime Proxetil] | 106 ± 3.7 | 176 | 102 ± 11 | 103 | 109 ± 18 | 133 | 99.2 ± 12 | 106 ± 3.2 | 105 ± 12 |
| O=C([O-])c1ccccc1O.[Na+] [Sodium salicylate] | 96.1 ± 24 | 121 | 100 ± 7.2 | 91.4 | 107 ± 12 | 124 | 85.6 ± 3.5 | 89.1 ± 15 | 94.4 ± 3.4 |
| Cc1cc(Nc2cc(N3CCN(C)CC3)nc(Sc3ccc(NC(=O)C4CC4)cc3)n2)n[nH]1 [VX-680 (MK-0457,Tozasertib)] | 122 ± 11 | 84.3 | 70 ± 21 | 133 | 81.5 ± 1.7 | 111 | 66.5 ± 10 | 67.6 ± 2.1 | 142 ± 14 |
| CC(=O)OC1(C(C)=O)CCC2C3CCC4=CC(=O)CCC4=C3C(c3ccc(N(C)C)cc3)CC21C (configuration not stated) [Ulipristal acetate] | 97.9 ± 26 | 116 | 82.5 ± 9 | 78.9 | 92.8 ± 17 | 117 | 93.4 ± 5.8 | 105 ± 2.1 | 111 ± 18 |
| CC(=O)O.C[C@H](N)C(=O)O.NCCCC[C@H](N)C(=O)O.N[C@@H](CCC(=O)O)C(=O)O.N[C@@H](Cc1ccc(O)cc1)C(=O)O [glatiramer acetate] | 94.3 ± 13 | 136 | 108 ± 11 | 108 | 171 ± 16 | 125 | 118 ± 10 | 95.9 ± 38 | 145 ± 6.9 |
| Cc1ccc(=O)n(-c2ccccc2)c1 [Pirfenidone] | 92.4 ± 3 | 99.8 | 103 ± 26 | 89.4 | 106 ± 4.5 | 91.3 | 85.5 ± 5.1 | 97 ± 15 | 111 ± 11 |
| CN(Cc1cnc2nc(N)nc(N)c2n1)c1ccc(C(=O)NC(CCC(=O)O)C(=O)O)cc1 (configuration not stated) [Methotrexate] | 101 ± 8.6 | 115 | 91.1 ± 13 | 113 | 104 ± 7.5 | 93.4 | 89.1 ± 8.7 | 101 ± 2.1 | 94.9 ± 13 |
| CN(C)CCN1C(=O)c2cccc3cc(N)cc(c23)C1=O [Amonafide] | 103 ± 4 | 69.4 | 42.7 ± 14 | 90.4 | 64.7 ± 3.1 | 196 | 138 ± 26 | 55.5 ± 5.5 | 78.5 ± 1.6 |
| O=C1C(=O)c2ccccc2C(O)=C1C1CCC(c2ccc(Cl)cc2)CC1 (configuration not stated) [Atovaquone] | 81.6 ± 34 | 82.3 | 27.7 ± 4.7 | 54.9 | 50 ± 1.9 | 116 | 78.9 ± 15 | 99.7 ± 8.7 | 72.4 ± 1.9 |
| Cc1ccc(F)c(NC(=O)Nc2ccc(-c3cccc4[nH]nc(N)c34)cc2)c1 [Linifanib (ABT-869)] | 117 ± 45 | 165 | 54.2 ± 0.96 | 68.7 | 72 ± 2.6 | 120 | 92.18 ± 0.33 | 160 ± 47 | 139 ± 45 |
| CC(=O)N(CC(O)CO)c1c(I)c(C(=O)NCC(O)CO)c(I)c(C(=O)NCC(O)CO)c1I (configuration not stated) [Iohexol] | 117 ± 33 | 116 | 96.5 ± 2.9 | 83.2 | 133 ± 9.7 | 122 | 101 ± 6.7 | 99.2 ± 2.7 | 95.9 ± 8.9 |
| Cc1cc(C=CC#N)cc(C)c1Nc1ccnc(Nc2ccc(C#N)cc2)n1 [Rilpivirine] | 122 ± 9.4 | 111 | 96.5 ± 4.4 | 96.3 | 122 ± 0.84 | 83.9 | 85.5 ± 8.7 | 93.7 ± 11 | 110 ± 28 |
| C=C1c2cccc(O)c2C(O)=C2C(=O)C3(O)C(O)=C(C(N)=O)C(=O)C(N(C)C)C3C(O)C12.Cl (configuration not stated) [Methacycline HCl] | 114 ± 4.2 | 128 | 104 ± 5.9 | 81.8 | 140 ± 12 | 158 | 111 ± 5.5 | 94.3 ± 2 | 121 ± 2.4 |
